Experimental data: the supplement of paper PMC10477191
± gives the standard deviation of the averaged measurements.

The molecules below were run on Drosophila virilis antennal basiconic sensillum AB2 (assay: odor-evoked OSN spike response (post minus pre-stimulus); higher = stronger neuronal excitation). Details: odor dilution: 10^-4.
How it was run: (§1)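 The response is the change in spike frequency between pre-stimulus and post-stimulus windows, averaged over replicate sensilla. Both windows lasted 1 second, and spikes were counted with Auto Spike software. Single sensillum recordings used a tungsten electrode at the base of antennal basiconic sensilla on restrained adult flies, with up to 3 sensilla per fly, and odorant at 10^−4 in mineral oil or DMSO (10 µl on filter paper) was delivered as a 500 ms pulse into a charcoal-filtered, humidified 1.5 l min^−1 air stream.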

SMILES	odor-evoked OSN spike response [spikes/s]
CCOC(C)=O [Ethyl acetate]	65 ± 20
CC(C)OC(=O)c1ccccc1 [isopropyl benzoate]	45.6 ± 23
CCCC(=O)OCc1ccccc1 [benzyl butyrate]	58.8 ± 31
CCCC(=O)OCC [ethyl butanoate]	71.9 ± 26
C/C=C/C(=O)OCC [Ethyl crotonate]	47.5 ± 26

These molecules were tested on Drosophila virilis antennal basiconic sensillum AB3 in the same assay as above. Details: odor dilution: 10^-4.
How it was run: as §1

SMILES	odor-evoked OSN spike response [spikes/s]
CCCCCC(=O)OCC [ethyl hexanoate]	153 ± 23
CCCCCOC(C)=O [pentyl acetate]	121 ± 16
CCOC(=O)CC(C)O (stereo unspecified) [Ethyl-3-hydroxybutyrate]	167 ± 54
CCOC(=O)C(C)O (stereo unspecified) [Ethyl lactate]	156 ± 44
CC(O)C(C)O (stereo unspecified) [2,3-Butanediol]	67.8 ± 30
CC(=O)C(C)O (stereo unspecified) [acetoin]	226 ± 54

These molecules were tested on Drosophila virilis antennal basiconic sensillum AB6 in the same assay as above. Details: odor dilution: 10^-4.
How it was run: as §1

SMILES	odor-evoked OSN spike response [spikes/s]
C=CC(O)CCCCC (stereo unspecified) [1-octen-3-ol]	114 ± 44
CCOC(=O)CC(C)O (stereo unspecified) [Ethyl-3-hydroxybutyrate]	63.2 ± 25
COc1ccccc1O [guaiacol]	73.3 ± 47
CCOC(=O)C(C)O (stereo unspecified) [Ethyl lactate]	50 ± 22

Each molecule was assayed on Drosophila virilis antennal basiconic sensillum AB7 in the same assay as above. Details: odor dilution: 10^-4.
How it was run: as §1

SMILES	odor-evoked OSN spike response [spikes/s]
CCCCCC(C)=O [2-heptanone]	155 ± 25
C=CC(O)CCCCC (stereo unspecified) [1-octen-3-ol]	106 ± 11
CC(=O)CCC=C(C)C [6-methyl-5-hepten-2-one]	150 ± 34
CCCCCC(=O)OCC [ethyl hexanoate]	49 ± 24
CCCC(O)CC (stereo unspecified) [3-hexanol]	57 ± 28
CCCCC(C)=O [2-hexanone]	50.8 ± 8.6
CCCCCCO [1-hexanol]	61.4 ± 22
CCCC(=O)OCC [ethyl butanoate]	68.8 ± 9.7
CCCCCOC(C)=O [pentyl acetate]	75.4 ± 13
CC(C)CCO [Isopentyl alcohol]	51.2 ± 14
CCOC(=O)CC(C)O (stereo unspecified) [Ethyl-3-hydroxybutyrate]	85.6 ± 14
CCCCC(C)O (stereo unspecified) [2-hexanol]	61.4 ± 9.6
CCOC(=O)C(C)O (stereo unspecified) [Ethyl lactate]	52.6 ± 7.5
CC(O)C(C)O (stereo unspecified) [2,3-Butanediol]	66.2 ± 17

What follows are molecules tested on Drosophila virilis antennal basiconic sensillum AB8 in the same assay as above. Details: odor dilution: 10^-4.
How it was run: as §1

SMILES	odor-evoked OSN spike response [spikes/s]
C=CC(O)CCCCC (stereo unspecified) [1-octen-3-ol]	113 ± 14
CCCCCC(=O)OCC [ethyl hexanoate]	66.1 ± 8.9
CCC(=O)OCCC(C)C [Isopentyl propionate]	56.8 ± 27
CCCCCCO [1-hexanol]	239 ± 25
CCCCCOC(C)=O [pentyl acetate]	119 ± 24
CCCCCCOC(C)=O [Hexyl acetate]	35.3 ± 18
CCOC(=O)CC(C)O (stereo unspecified) [Ethyl-3-hydroxybutyrate]	53 ± 9.4
CCOC(=O)C(C)O (stereo unspecified) [Ethyl lactate]	44.8 ± 12

Each molecule was assayed on Drosophila virilis antennal basiconic sensillum AB9 in the same assay as above. Details: odor dilution: 10^-4.
How it was run: as §1

SMILES	odor-evoked OSN spike response [spikes/s]
CCCOC(C)=O [propyl acetate]	84.2 ± 24
CCOC(=O)c1ccccc1 [ethyl benzoate]	85.5 ± 21
CCCCCC(=O)OCC [ethyl hexanoate]	67.4 ± 21
COC(=O)c1ccccc1 [methyl benzoate]	86.1 ± 27
CCC(=O)OCCC(C)C [Isopentyl propionate]	86.6 ± 27
CCCCCCO [1-hexanol]	28.8 ± 14
CCCC(=O)OCC [ethyl butanoate]	75.9 ± 26
CCCCCOC(C)=O [pentyl acetate]	80 ± 39
CCCC(=O)CC [3-hexanone]	65.5 ± 27
CCCCCCOC(C)=O [Hexyl acetate]	53.3 ± 21
CCOC(=O)CC(C)O (stereo unspecified) [Ethyl-3-hydroxybutyrate]	58.3 ± 24
CC(=O)OCCC(C)C [Isopentyl acetate]	81.4 ± 33
CCOC(=O)C(C)O (stereo unspecified) [Ethyl lactate]	72.4 ± 20
CC(=O)C(C)O (stereo unspecified) [acetoin]	97.4 ± 24
